Source: PubChem BioAssay
Activity calls are given as the source filed them.

How the values were obtained:
[1] = system: Plasmodium falciparum Sir2 (PF13_0152, Sir2A); experiment: pfSir2 binders on small-molecule microarrays, primary screen, biochemical, small-molecule microarray, 635 nm fluorescence (AID 1098); conditions: small-molecule microarray binding, fluorescence 635 nm; higher = more signal;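 also: score merges spot fluorescence intensity with its signal-to-noise ratio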
[2] = small-molecule microarray binders of probe aDKK1, primary screen, biochemical, biotinylated probe, 635/667 nm fluorescence (AID 1099); conditions: higher = more signal;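 also: score merges 667nm spot fluorescence with signal to noise across triplicate slides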
[3] = small-molecule microarray binders of probe aCHRDL2, primary screen, biochemical, biotinylated probe, 635/667 nm fluorescence (AID 1100); conditions: higher = more signal
[4] = splicing luciferase reporter signal modulators, primary screen, spliceosome inhibition project, cell-based, HEK293, splice +/- reporter (AID 1101); conditions: luminescence, 24 h, higher = more signal, called active from +8 up or from −8 down;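 also: HEK293 cells carrying a splicing-competent luciferase reporter gene; test concentration not given here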
[5] = target: Fibroblast growth factor 10 (Homo sapiens) (UniProt O15520); experiment: FGF10 binders on small-molecule microarrays, primary screen, biochemical, small-molecule microarray, 635 nm fluorescence (AID 1102); conditions: FGF10 binding, fluorescence 635 nm, higher = more signal
Fibroblast growth factor 10 (Homo sapiens), sequence (O15520 whole entry, looked up): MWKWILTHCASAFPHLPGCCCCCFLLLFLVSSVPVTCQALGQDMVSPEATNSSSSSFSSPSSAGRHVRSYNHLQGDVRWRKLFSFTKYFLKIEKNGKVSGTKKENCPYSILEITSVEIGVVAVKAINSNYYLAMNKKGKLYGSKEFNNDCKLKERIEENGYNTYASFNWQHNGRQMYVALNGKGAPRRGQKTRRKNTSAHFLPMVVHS

[6] = system: glycogen synthase kinase-3 (GSK3A per assay name; protocol says GSK3B); experiment: GSK3 binders on small-molecule microarrays, primary screen, biochemical, small-molecule microarray, 635 nm fluorescence, GSK3A (AID 1103); conditions: small-molecule microarray binding, fluorescence 635 nm; higher = more signal; also: the record names both GSK3A and GSK3B
[7] = target: Epidermal growth factor receptor (Homo sapiens) (UniProt P00533); experiment: EGFR binders on small-molecule microarrays, primary screen, biochemical, small-molecule microarray, 635 nm fluorescence (AID 1104); conditions: EGFR binding, higher = more signal;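 also: score merges 667 nm emission intensity with spot signal to noise over triplicate slides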
Epidermal growth factor receptor (Homo sapiens), sequence (P00533 whole entry, looked up): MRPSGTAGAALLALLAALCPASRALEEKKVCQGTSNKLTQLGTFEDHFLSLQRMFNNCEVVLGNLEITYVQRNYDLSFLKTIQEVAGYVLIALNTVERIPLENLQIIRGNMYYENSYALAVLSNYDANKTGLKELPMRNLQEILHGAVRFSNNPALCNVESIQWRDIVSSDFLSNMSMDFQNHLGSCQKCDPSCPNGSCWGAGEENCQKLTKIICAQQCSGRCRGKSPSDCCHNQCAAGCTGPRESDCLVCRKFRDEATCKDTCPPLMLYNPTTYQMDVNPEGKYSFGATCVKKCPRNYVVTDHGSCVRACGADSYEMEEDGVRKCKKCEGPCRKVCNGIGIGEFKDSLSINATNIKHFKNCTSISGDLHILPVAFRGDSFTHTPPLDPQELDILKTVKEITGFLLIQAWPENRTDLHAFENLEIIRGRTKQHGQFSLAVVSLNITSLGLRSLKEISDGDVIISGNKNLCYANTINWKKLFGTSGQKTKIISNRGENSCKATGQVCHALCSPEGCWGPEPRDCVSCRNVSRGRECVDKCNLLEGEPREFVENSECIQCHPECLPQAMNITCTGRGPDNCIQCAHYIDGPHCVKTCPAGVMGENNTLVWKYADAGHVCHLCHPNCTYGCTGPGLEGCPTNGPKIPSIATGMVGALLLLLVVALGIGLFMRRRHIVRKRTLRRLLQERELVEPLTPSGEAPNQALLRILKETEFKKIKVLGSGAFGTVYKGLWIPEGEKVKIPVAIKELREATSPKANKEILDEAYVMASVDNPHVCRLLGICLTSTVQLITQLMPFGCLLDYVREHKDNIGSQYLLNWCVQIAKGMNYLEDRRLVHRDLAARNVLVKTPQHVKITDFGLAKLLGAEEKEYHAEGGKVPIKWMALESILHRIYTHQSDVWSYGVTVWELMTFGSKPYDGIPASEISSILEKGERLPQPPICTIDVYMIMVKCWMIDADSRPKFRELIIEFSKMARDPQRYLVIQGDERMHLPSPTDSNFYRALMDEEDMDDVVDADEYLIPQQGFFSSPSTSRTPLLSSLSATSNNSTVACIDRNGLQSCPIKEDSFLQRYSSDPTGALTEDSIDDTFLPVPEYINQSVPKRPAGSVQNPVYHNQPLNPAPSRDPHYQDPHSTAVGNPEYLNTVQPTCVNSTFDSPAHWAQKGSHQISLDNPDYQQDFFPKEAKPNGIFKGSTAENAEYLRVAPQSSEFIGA

[8] = target: Follistatin-related protein 3 (Homo sapiens) (UniProt O95633); experiment: FSTL3 binders on small-molecule microarrays, primary screen, biochemical, small-molecule microarray, 635 nm fluorescence (AID 1105); conditions: FSTL3 binding, higher = more signal;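 also: score merges emission near 667 nm and signal to noise per printed spot across three slides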
Follistatin-related protein 3 (Homo sapiens), sequence (O95633 whole entry, looked up): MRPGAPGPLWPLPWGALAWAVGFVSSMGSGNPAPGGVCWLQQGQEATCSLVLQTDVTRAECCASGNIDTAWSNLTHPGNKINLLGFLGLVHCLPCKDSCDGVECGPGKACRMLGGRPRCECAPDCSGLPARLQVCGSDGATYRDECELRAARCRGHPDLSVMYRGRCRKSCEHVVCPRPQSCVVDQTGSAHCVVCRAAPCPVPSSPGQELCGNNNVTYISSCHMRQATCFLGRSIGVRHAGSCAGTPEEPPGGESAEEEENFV

[9] = target: Dickkopf-related protein 1 (Homo sapiens) (UniProt O94907); experiment: DKK1 binders on small-molecule microarrays, primary screen, biochemical, small-molecule microarray, 635 nm fluorescence scan (AID 1106); conditions: DKK1 binding, higher = more signal;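 also: score merges emission near 667 nm with signal to noise over three replicate slides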
Dickkopf-related protein 1 (Homo sapiens), sequence (O94907 whole entry, looked up): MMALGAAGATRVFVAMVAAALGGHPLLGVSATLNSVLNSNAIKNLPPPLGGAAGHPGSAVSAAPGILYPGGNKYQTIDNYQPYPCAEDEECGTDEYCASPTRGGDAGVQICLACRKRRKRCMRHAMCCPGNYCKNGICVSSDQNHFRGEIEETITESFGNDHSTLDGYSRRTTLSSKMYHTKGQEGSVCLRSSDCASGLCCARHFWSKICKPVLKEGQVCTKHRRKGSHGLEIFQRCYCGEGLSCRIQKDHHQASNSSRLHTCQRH

[10] = system: Inhibin beta A chain (activin A); experiment: INHBA (activin A) binders on microarrays, primary screen, biochemical, small-molecule microarray, 635 nm fluorescence scan (AID 1107); conditions: small-molecule microarray binding, higher = more signal;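 also: mouse activin A protein probed at 4.33 µg/mL on printed slides; score merges bound-protein fluorescence near 667 nm with spot signal-to-noise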
[11] = system: Human papillomavirus type 1a protein E7 (residues 44-93); experiment: HPV1a E7 fragment binders on microarrays, primary screen, biochemical, small-molecule microarray, residues 44-93, 635 nm fluorescence (AID 1108); conditions: small-molecule microarray binding, fluorescence 635 nm; higher = more signal;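 also: E7 fragment applied at 1 µg/mL in TBST for 1 h at 4 C; score combines spot fluorescence with its signal to noise ratio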
[12] = modulators of HCV replicon luciferase signal, primary screen, HCV replication inhibitor project, Huh7 cells, luciferase reporter (AID 1109); conditions: 48 h, higher = more signal;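 also: huh7 hepatoma cells harbouring a luciferase neomycin HCV replicon reporter; luciferase luminescence as measure of HCV replicon replication; test concentration not given here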
[13] = target: Left-right determination factor 2 (Homo sapiens) (UniProt O00292); experiment: LEFTY2 binders on small-molecule microarrays, primary screen, biochemical, small-molecule microarray, 635 nm fluorescence scan (AID 1110); conditions: LEFTY2 binding, higher = more signal
Left-right determination factor 2 (Homo sapiens), sequence (O00292 whole entry, looked up): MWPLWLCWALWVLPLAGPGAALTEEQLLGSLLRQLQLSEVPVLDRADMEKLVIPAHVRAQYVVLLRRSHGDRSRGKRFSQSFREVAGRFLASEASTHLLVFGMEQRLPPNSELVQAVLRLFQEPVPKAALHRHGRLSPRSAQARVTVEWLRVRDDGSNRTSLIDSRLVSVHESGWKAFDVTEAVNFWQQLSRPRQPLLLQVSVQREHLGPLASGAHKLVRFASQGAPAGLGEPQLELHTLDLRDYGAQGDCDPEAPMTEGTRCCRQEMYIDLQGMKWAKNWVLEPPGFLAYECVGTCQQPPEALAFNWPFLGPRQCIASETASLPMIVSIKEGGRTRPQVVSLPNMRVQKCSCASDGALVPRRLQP

[14] = target: Calmodulin-1 (Homo sapiens) (UniProt P0DP23); experiment: CALM1 binders on microarrays, EGTA buffer, profiling panel, biochemical, small-molecule microarray, Cy5-labelled CALM1 (AID 1111); conditions: Cy5-CALM1 binding fluorescence, higher = more signal;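 also: labelled calmodulin applied in Tris saline Tween buffer holding calcium plus EGTA and DTT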
[15] = target: Calmodulin-1 (Homo sapiens) (UniProt P0DP23); experiment: calcium-bound CALM1 binders on microarrays, profiling panel, artefact control for SMM control-protein annotation, biochemical, small-molecule microarray, Cy5-labelled CALM1, plus calcium (AID 1112); conditions: Cy5-CALM1 binding fluorescence, higher = more signal;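 also: score merges spot fluorescence with signal to noise from triplicate slides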
[16] = small-molecule microarray binders of probe aWnt5a, primary screen, biochemical, biotinylated probe, 635/667 nm fluorescence (AID 1113); conditions: higher = more signal;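 also: score merges 667 nm fluorescence intensity with signal-to-noise per printed feature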
[17] = small-molecule microarray binders of probe aShh, primary screen, biochemical, biotinylated probe, 635/667 nm fluorescence (AID 1114); conditions: higher = more signal;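 also: probe is biotin-labelled aShh protein from a stem cell growth factor screen; measures binding of labelled protein to compounds printed on the slide; score merges feature fluorescence at 667 nm with signal-to-noise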
[18] = small-molecule microarray binders of probe aNog, primary screen, biochemical, biotinylated probe, 635/667 nm fluorescence (AID 1115); conditions: higher = more signal;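 also: probe is biotinylated aNog protein used at 0.15 µg/mL for 1 h at 4 C; z-score combines 667 nm fluorescence of each spot with its signal to noise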
[19] = target: Torsin-1A-interacting protein 1 (Homo sapiens) (UniProt Q5JTV8); experiment: LAP1 binders from COS7 cell lysate, primary screen, small-molecule microarray, 635/667 nm fluorescence (AID 1116); conditions: COS7-hLAP1 lysate binding, 635 nm fluorescence, higher = more signal
Torsin-1A-interacting protein 1 (Homo sapiens), sequence (Q5JTV8 whole entry, looked up): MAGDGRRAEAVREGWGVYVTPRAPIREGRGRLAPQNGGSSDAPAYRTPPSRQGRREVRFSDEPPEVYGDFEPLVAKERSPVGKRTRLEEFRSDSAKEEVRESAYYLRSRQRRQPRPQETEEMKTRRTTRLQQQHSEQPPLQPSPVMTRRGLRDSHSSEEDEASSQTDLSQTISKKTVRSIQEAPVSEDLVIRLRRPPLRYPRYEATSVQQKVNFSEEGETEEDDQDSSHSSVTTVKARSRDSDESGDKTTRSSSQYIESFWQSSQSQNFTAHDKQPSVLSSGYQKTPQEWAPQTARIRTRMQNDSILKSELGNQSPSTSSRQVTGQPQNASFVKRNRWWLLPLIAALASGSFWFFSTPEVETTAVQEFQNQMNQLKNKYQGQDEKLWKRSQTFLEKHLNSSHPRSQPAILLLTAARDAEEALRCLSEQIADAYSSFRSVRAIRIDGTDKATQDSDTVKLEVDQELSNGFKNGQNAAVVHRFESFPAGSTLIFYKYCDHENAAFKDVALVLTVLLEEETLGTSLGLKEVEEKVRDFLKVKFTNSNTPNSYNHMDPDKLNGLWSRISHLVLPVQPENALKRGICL

[20] = target: Alpha-bungarotoxin (Bungarus multicinctus) (UniProt P60615); experiment: alpha-bungarotoxin binders on microarray, profiling panel, artefact control for SMM control protein annotation, biochemical, small-molecule microarray, Alexa647 label, 635/667 nm fluorescence (AID 1117); conditions: alpha-BTX-A647 binding fluorescence, higher = more signal
Alpha-bungarotoxin (Bungarus multicinctus), sequence (P60615 whole entry, looked up): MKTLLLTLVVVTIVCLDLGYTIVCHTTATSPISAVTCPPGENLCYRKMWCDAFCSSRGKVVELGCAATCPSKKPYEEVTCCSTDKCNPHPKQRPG

SMILES | composite z-score [1] | composite z-score [2] | composite z-score [3] | z-score [4] | composite z-score [5] | composite z-score [6] | composite z-score [7] | composite z-score [8] | composite z-score [9] | composite z-score [10] | composite z-score [11] | z-score [12] | composite z-score [13] | composite z-score [14] | composite z-score [15] | composite z-score [16] | composite z-score [17] | composite z-score [18] | composite z-score [19] | composite z-score [20]
CCCC=C(CCC)[C@@H](NC(=O)c1cccs1)c1ccc(C(F)(F)F)cc1 | 0.119 | 0.607 | 0.406 | -2.16 (inactive) | 0.36 | 1.25 | 0.569 | 0.857 | -0.568 | 0.454 | 1.17 | -0.668 | 1.16 | 1.48 | 0.522 | 0.0546 | 0.336 | 1.15 | 1.27 | 0.734
[N-]=[N+]=Nc1ccccc1[C@@H]1OC(c2ccc(OCCCO)cc2)=N[C@]1(CCS(=O)(=O)c1ccccc1)C(N)=O | 1.37 | 0.708 | 1.25 | -0.752 (inactive) | 1.09 | 1.23 | 0.0129 | 1.22 | -0.329 | 0.992 | 1.38 | 0.272 | -0.109 | 0.925 | 0.629 | 0.29 | 0.57 | 1.51 | 1.81 | 0.992
Cc1ccc(S[C@]2(C(=O)NCCCN(C)C)CC(=O)N(Cc3cc(C(F)(F)F)cc(C(F)(F)F)c3)[C@@H]2c2ccc(CO)cc2I)cc1 | -0.0355 | 0.703 | 0.879 | -0.0675 (inactive) | -0.833 | -2.21 | -1.18 | -1.71 | -1.53 | 0.835 | -0.0139 | -2.1 | -0.664 | 0.325 | 0.764 | 0.299 | 0.242 | 1.73 | 0.215 | 0.0119
CC#CC(=O)Oc1ccccc1C=CC(=O)OCC | 0.743 | -0.223 | -0.226 | -0.634 (inactive) | -0.176 | 0.0939 | 0.27 | 0.104 | -0.0092 | 0.321 | 0.793 | -2.16 | 0.136 | 0.0515 | -0.27 | -0.096 | -0.0709 | -0.256 | 0.045 | 0.115
NC(=O)NCC#Cc1ccc2c(c1)[C@]1(C(=O)N2)[C@H](c2ccc(O)cc2)N2[C@H](c3ccccc3)[C@H](c3ccccc3)OC(=O)[C@H]2[C@@H]1C(=O)O | -0.0693 | -0.173 | 0.617 | 0.307 (inactive) | -0.114 | -0.928 | -0.683 | -0.966 | -1.22 | -0.203 | -0.0303 | -0.708 | -1.09 | 0.342 | 0.521 | -0.185 | -0.42 | -0.0683 | -0.354 | -0.27
CC(C)(C)OC(=O)CC[C@]1(C(=O)N2CCOCC2)N=C(c2ccc(OCCCO)cc2)O[C@H]1c1ccccc1N=[N+]=[N-] | 1.5 | 0.653 | 0.854 | -0.921 (inactive) | 1.18 | 1.2 | -0.0405 | 0.0265 | 0.283 | 0.936 | 1.05 | 2.2 | 0.119 | 0.981 | 0.0644 | -0.0125 | 0.308 | 1.37 | 2.43 | 1.23
C=CCNC(=O)[C@H]1[C@@H]2C(=O)O[C@@H](c3ccccc3)[C@@H](c3ccccc3)N2[C@@H](c2ccccc2OCCO)[C@]12C(=O)Nc1ccc(C#CCC(C(=O)OC)C(=O)OC)cc12 | 0.797 | 0.309 | 0.973 | -2.39 (inactive) | 1.26 | 1.33 | 1.15 | 1.37 | 1.23 | 0.568 | 1.46 | -2.33 | 1.07 | 2.02 | 1.24 | 0.0914 | 0.224 | 0.46 | 1.37 | 2.13
C=C(COC)/C(=C/C[C@H](OC(C)=O)c1ccc(CO)o1)c1cc(C(=O)OC)ccc1OC | 1.12 | 0.667 | -0.201 | -0.0994 (inactive) | 0.483 | -0.0434 | -0.173 | -0.0145 | -0.164 | 1.32 | 0.487 | -0.246 | -0.151 | -0.0624 | 0.204 | -0.0107 | -0.105 | -0.0489 | 0.0742 | -0.136
COC(=O)[C@]1(CCC(=O)OC(C)(C)C)N=C(c2ccc(OCCCO)cc2)O[C@@H]1c1ccccc1CN=[N+]=[N-] | 1.09 | 1.09 | 1.07 | -1.03 (inactive) | 0.432 | -0.109 | -0.843 | -0.307 | -0.696 | 0.26 | -0.0058 | -3.32 | -0.684 | 0.884 | 0.367 | -0.0045 | 0.147 | 0.977 | 0.157 | 0.869
CC(C)C[C@@H]1NC(=O)[C@@H]2C[C@H](C(=O)NCc3ccc(F)cc3)[C@H](c3cccc(OCCO)c3)N2C1=O | 1.52 | -0.23 | 0.0811 | -0.177 (inactive) | 1.2 | 0.615 | 0.284 | 0.946 | 0.322 | -0.19 | 0.0179 | -0.992 | 0.0533 | 0.217 | 0.0115 | -0.31 | 0.147 | -0.0315 | 0.172 | -0.41
O=C1O[C@@H](c2ccccc2)[C@@H](c2ccccc2)N2[C@@H](c3ccccc3OCCO)[C@]3(C(=O)Nc4ccccc43)[C@@H](C(=O)Nc3nc4ccccc4s3)[C@H]12 | 1.02 | 1.05 | 0.0859 | -1.86 (inactive) | 1.23 | 1.02 | 0.383 | 0.799 | 0.287 | 0.33 | 1.45 | -3.25 | 0.108 | 1.41 | 0.494 | -0.0621 | 0.206 | 1.96 | 0.618 | 1.56
